A short description of experiment [1]: MultiTox-Fluor Cytotoxicity Assay - LYMP1-001 - Live Cells (AID 947; active means well fitted curve in the direction sought with a large enough effect; an effect the other way counts as inactive or inconclusive;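 further: 0% = DMSO only and full inhibition = tetraoctylammonium bromide control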).
Experiment [2] in a line: MultiTox-Fluor Cytotoxicity Assay - LYMP1-002 - Dead Cells (AID 960; active means well fitted curve in the direction sought with a large enough effect; an effect the other way counts as inactive or inconclusive;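 further: 0% = DMSO and 100% = tetraoctylammonium bromide; nearly all actives have a fitted effect of over 60% in size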). A digest of the protocol: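 Dead-cell fluorescence (Ex/Em 485/520) after 16 h compound exposure at 37 C of LYMP1-002 lymphoblastoid cells in complete medium; AC50 by Hill equation, with data scaled between DMSO and 15 uM tetraoctylammonium bromide.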
Experiment [3] addresses Estrogen receptor (Homo sapiens) (UniProt P03372). In words: qHTS assay for small molecule antagonists of estrogen receptor alpha signaling (AID 588513; active means well fitted curve in the direction sought with a large enough effect in the signal ratio, with a control signal flat, not every such curve was filed as active; the % refers to the signal ratio; further: on the % scale 0 is the no-effect control and ±100 the full control effect). A digest of the protocol: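 Fluorescence from CCF4 substrate after 2 h at room temperature gave reporter activity; cells had been exposed to compound and 0.5nM 17-beta-estradiol for 18 h at 37 C. Hill-equation fitting yielded IC50 and maximal response.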
A general note: In qHTS, concentration-response curves come from the screen itself.

The target is the same in experiment [4]. In words: qHTS assay for small molecule agonists of estrogen receptor alpha signaling (AID 588514).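 Further: 0% = vehicle only and 100% = reference agonist; nearly all actives have a fitted effect of over 70% in size.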 The essentials: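 EC50 and efficacy came from Hill fits of beta-lactamase reporter signal (CCF4 dye, 2 h at room temperature) scaled between DMSO and 20 nM 17-beta-estradiol. Agonist mode: HEK293 ER-alpha-UAS-bla cells in charcoal/dextran-stripped serum medium, 18 h compound exposure at 37 C.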

Experiment [5] deals with Glucocorticoid receptor (Homo sapiens) (UniProt P04150). In words: qHTS assay for small molecule agonists of glucocorticoid receptor signaling (AID 588532; active means well fitted curve in the direction sought with a large enough effect in the signal ratio, with a control signal flat; the % refers to the signal ratio;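 further: 100% = dexamethasone at 0.1 µM and 0% = DMSO only wells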). The following applies: HeLa MMTV-bla, beta-lactamase ratio, agonist, 18 h; stronger effect = higher value; percent of dexamethasone control, DMSO zero. A digest of the protocol:
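Agonist-mode qHTS: GRE-driven beta-lactamase in HeLa cells exposed 18 h to titrated compounds (up to 92 uM), then CCF4 ratio read after 2 h at RT; Hill-fitted EC50, efficacy relative to 0.1 uM dexamethasone.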

The target in experiment [6] is Vitamin D3 receptor (Homo sapiens) (UniProt P11473). In words: qHTS assay for small molecule antagonists of vitamin D receptor signaling (AID 588541).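 Further: receptor activated by calcitriol during compound treatment; series mostly up to about 77 µM; on the % scale 0 is the no-effect control and ±100 the full control effect.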 The essentials: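 Antagonist-mode beta-lactamase reporter assay: HEK293T VDR-UAS-bla cells were exposed to titrated compound alongside 1-alpha,25-dihydroxyvitamin D3 at 3 nM final for 16 h. Values were normalized to the 50 nM agonist control and DMSO basal, with IC50 and efficacy from Hill equation fits.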
Vitamin D3 receptor (Homo sapiens), sequence (P11473 whole entry, looked up): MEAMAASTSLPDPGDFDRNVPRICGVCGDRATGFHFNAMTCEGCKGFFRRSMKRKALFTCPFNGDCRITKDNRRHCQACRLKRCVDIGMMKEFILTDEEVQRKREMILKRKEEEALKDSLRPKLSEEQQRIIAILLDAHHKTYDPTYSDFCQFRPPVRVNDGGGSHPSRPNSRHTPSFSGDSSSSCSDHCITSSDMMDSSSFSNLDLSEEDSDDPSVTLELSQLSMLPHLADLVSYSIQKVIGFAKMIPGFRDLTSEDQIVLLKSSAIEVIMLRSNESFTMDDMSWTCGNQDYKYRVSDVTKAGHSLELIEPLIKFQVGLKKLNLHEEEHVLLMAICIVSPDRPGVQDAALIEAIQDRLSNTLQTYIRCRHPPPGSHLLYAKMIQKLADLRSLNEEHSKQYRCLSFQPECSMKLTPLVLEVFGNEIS

For experiment [7] the target is unchanged. In words: qHTS assay for small molecule agonists of vitamin D receptor signaling (AID 588543).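 Further: 0% = DMSO basal and 100% = reference agonist control.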 The essentials: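 Reporter cells (HEK293T, VDR-UAS-bla) were seeded in medium with 2% charcoal-stripped serum and incubated 5 h, then compounds in concentration series were added for 16 h at 37 °C. Stimulation was scaled between DMSO basal and 50 nM 1α,25-dihydroxyvitamin D3.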

The nature of experiment [8]: qHTS assay for small molecule agonists of retinoid X receptor alpha signaling (AID 588544).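 On activation: 0% = DMSO basal wells and 100% = reference agonist.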 Particulars: HEK293T RXRa-UAS-bla, beta-lactamase reporter, 18 h; 530 nm emission.
Experiment [9] concerns the target Retinoic acid receptor RXR-alpha (Homo sapiens) (UniProt P19793). The description is as above.
In experiment [10] the target is Voltage-gated inwardly rectifying potassium channel KCNH2 (Homo sapiens) (UniProt Q12809). In words: qHTS Assay for Small Molecule Inhibitors of the Human hERG Channel Activity (AID 588834; active means well fitted curve in the direction sought with a large enough effect; an effect the other way counts as inactive or inconclusive;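 further: top concentration of the series differs between compounds; on the % scale 0 is the no-effect control and ±100 the full control effect; lower thallium flux fluorescence means stronger hERG block; nearly all actives have a fitted effect of over 50% in size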). A digest of the protocol:
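Step 1: BacMam hERG transduction of U2OS, 4 hrs RT. Step 2: overnight 37 °C, plate 2000 cells/well, 4 hr. Step 3: FluxOR load, compound 10 min, stimulate, read fluorescence.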

Experiment [11] is described as follows: qHTS assay for small molecule disruptors of the mitochondrial membrane potential - 1 hr assay (AID 651754). Further: on the % scale 0 is the no-effect control and ±100 the full control effect; nearly all actives have a fitted effect of over 35% in size. The essentials: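 Mitochondrial potential in living HepG2 cells after 1 hr compound treatment at 37C was read with Mito-MPS dye added for a further 30 min. Red aggregate and green monomer fluorescence were measured; loss of potential leaves dye as cytoplasmic monomers.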

In experiment [12] the target is Tumor necrosis factor (Homo sapiens) (UniProt P01375). Briefly: qHTS assay to identify small molecules that stimulate Tumor Necrosis Factor-alpha (TNF-alpha) secretion (AID 651757; active means well fitted curve in the direction sought with a large enough effect in the signal ratio; the % refers to the signal ratio; further: 0% is about no effect). A digest of the protocol: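 Secreted TNF-alpha quantified by TR-FRET sandwich of two labeled anti-TNF-alpha antibodies, incubated 3 hr at room temperature. Preceded by 17 hr, 37 C compound treatment of THP-1 cells at 3000 cells/well.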
Tumor necrosis factor (Homo sapiens), sequence (P01375 whole entry, looked up): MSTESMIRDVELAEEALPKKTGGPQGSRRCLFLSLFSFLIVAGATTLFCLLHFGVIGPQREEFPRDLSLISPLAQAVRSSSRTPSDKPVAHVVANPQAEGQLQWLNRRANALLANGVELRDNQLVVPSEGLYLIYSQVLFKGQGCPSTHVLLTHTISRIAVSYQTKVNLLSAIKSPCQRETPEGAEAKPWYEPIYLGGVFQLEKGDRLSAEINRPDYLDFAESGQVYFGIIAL

Experiment [13] in a line: qHTS assay for environmental chemicals that activate the Aryl hydrocarbon Receptor (AhR) signaling pathway (AID 651777; active means well fitted curve in the direction sought with a large enough effect; an effect the other way counts as inactive or inconclusive; further: % of control where 0% means no effect; nearly all actives have a fitted effect of over 15% in size). The following applies: 1A2-DRE human hepatoma cells, luciferase, 24 h; activation: stronger effect = higher value. A digest of the protocol: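 Stable CYP1A2 promoter/DRE-luciferase human hepatoma line treated 24 hr; One-Glo luminescence, 30 min RT.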
Experiment [14] can be described thus: qHTS assay for small molecule agonists of the antioxidant response element (ARE) signaling pathway measured by Nrf2-dependant transcriptional activity (AID 720636; active means well fitted curve in the direction sought with a large enough effect in the repeat runs; an effect the other way counts as inactive or inconclusive;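 further: HepG2 cells with an ARE-driven luciferase reporter; % of control where 0% means no effect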). The essentials:
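Reporter gene assay, HepG2 ARE-luc: 16 hr compound, 37 C, 5% CO2; read-out luciferase luminescence.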

A short description of experiment [15]: qHTS assay for small molecule antagonists of the retinoid-related orphan receptor gamma (ROR-gamma) signaling pathway - cell viability counter screen (AID 720652; active means well fitted curve in the direction sought with a large enough effect in the repeat runs; an effect the other way counts as inactive or inconclusive;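 further: series mostly up to about 92 µM; compound exposure lasted 16 hr before ATP read; on the % scale 0 is the no-effect control and ±100 the full control effect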). The essentials: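 Cytotoxicity counter screen: intracellular ATP (CellTiter-Glo luminescence) measured in the doxycycline-induced CHO RORE-luciferase reporter line after 16 hr compound exposure at 37 C, 5% CO2.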

The nature of experiment [16]: qHTS assay for small molecule activators of the human pregnane X receptor (PXR) signaling pathway (AID 720659; call rule not given here; further: 0% is about no effect).
Experiment [17] concerns the target Peroxisome proliferator-activated receptor gamma (Homo sapiens) (UniProt P37231). Briefly: qHTS assay for small molecule agonists of peroxisome proliferator-activated receptor gamma signaling (AID 588536; active means well fitted curve in the direction sought with a large enough effect in the signal ratio, with a control signal flat, not every such curve was filed as active; the % refers to the signal ratio;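 further: 0% = DMSO basal wells and 100% = rosiglitazone at 2 µM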). A digest of the protocol:
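Cells were plated and held 6–6.5 h at 37 C, then compounds were added as a titration series. After a further 16 h, CCF4 dye was loaded for 2 h at room temperature and emission at 460/530 nm recorded.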

Experiment [18] concerns the target Thyroid hormone receptor beta (Homo sapiens) (UniProt P10828). In words: qHTS assay for small molecule antagonists of thyroid hormone receptor beta signaling (AID 588547; active means well fitted inhibition curve with a large enough effect in the signal ratio, with a control signal flat, not every such curve was filed as active; the % refers to the signal ratio;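 further: cells stimulated with 0.4 nM T3 agonist during compound exposure; series mostly up to about 77 µM; on the % scale 0 is the no-effect control and ±100 the full control effect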). The following applies: TR-UAS-bla HEK293, beta-lactamase ratio, antagonist mode, 18 h. A digest of the protocol:
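Inhibition of T3-driven (0.4nM final) beta-lactamase reporter activity was measured over 0.59 nM to 92 uM compound after 18 h at 37 C. The cells were GripTite HEK293 TR-UAS-bla in charcoal/dextran-stripped serum, with CCF4 ratio read-out and IC50 from Hill fits.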

Experiment [19] is described as follows: qHTS assay for small molecule activators of the p53 signaling pathway (AID 651743; active means well fitted activation curve with a large enough effect in the signal ratio, not every such curve was filed as active; the % refers to the signal ratio; further: series mostly up to about 92 µM; % of control where 0% means no effect). Particulars: HCT-116 p53RE-bla, beta-lactamase FRET ratio, 16 h; activation: stronger effect = higher value. A digest of the protocol: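 After 16 hours compound treatment at 37 C, HCT-116 cells stably expressing p53RE-driven beta-lactamase were loaded with LiveBLAzer B/G FRET substrate for 2 hours at room temperature. Fluorescence intensity served as the p53 activation read-out.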

For experiment [20], the target named is Nuclear receptor subfamily 1 group I member 2 (Rattus norvegicus) (UniProt Q9R1A7). In words: qHTS assay for small molecule activators of the rat pregnane X receptor (rPXR) signaling pathway (AID 651751; call rule not given here; further: 0% is about no effect). Particulars: rPXR reporter cells, luciferase (One-Glo), 24 h.
Nuclear receptor subfamily 1 group I member 2 (Rattus norvegicus), sequence (Q9R1A7 whole entry, looked up): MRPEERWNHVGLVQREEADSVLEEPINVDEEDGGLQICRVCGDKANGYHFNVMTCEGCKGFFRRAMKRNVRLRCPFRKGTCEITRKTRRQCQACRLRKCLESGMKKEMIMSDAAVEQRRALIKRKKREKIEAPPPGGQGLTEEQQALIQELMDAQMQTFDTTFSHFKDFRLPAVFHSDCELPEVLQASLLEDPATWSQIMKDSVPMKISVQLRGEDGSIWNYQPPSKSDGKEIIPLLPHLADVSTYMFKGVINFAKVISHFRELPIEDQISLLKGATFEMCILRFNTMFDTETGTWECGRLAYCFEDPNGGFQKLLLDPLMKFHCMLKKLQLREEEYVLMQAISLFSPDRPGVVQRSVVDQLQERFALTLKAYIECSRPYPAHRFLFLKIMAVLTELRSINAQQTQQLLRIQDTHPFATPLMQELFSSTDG

Data on five compounds can be found in PubChem BioAssay (NCATS).

Where “and” joins values, the source holds several entries; their conditions need not be identical. Identical values can stand only once. Results filed as inconclusive are left out. Calls of active or inactive are those of the source. Unless noted, the call rests on the fitted dose curve.

Glucocorticoid receptor (Homo sapiens), sequence (P04150 whole entry, looked up): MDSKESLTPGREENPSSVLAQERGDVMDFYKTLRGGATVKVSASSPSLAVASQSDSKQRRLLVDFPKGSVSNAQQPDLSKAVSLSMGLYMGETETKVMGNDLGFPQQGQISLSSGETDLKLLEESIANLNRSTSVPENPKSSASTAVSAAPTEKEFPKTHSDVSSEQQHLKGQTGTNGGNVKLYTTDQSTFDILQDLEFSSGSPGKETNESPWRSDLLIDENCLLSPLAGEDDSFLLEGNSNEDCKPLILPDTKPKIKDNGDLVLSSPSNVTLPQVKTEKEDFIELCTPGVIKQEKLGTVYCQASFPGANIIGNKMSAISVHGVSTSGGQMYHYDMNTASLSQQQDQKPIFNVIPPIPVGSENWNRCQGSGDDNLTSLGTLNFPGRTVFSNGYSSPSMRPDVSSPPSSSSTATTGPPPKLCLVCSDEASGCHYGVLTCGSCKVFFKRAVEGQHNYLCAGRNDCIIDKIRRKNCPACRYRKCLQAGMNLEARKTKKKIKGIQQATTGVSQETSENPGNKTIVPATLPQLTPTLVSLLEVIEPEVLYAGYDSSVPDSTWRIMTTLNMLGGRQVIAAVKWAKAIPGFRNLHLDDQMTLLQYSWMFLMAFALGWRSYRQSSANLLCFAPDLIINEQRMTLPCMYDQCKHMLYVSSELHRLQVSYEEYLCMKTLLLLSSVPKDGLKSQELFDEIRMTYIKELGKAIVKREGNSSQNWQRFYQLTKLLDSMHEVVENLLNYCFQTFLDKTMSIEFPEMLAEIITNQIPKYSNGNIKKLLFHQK
Peroxisome proliferator-activated receptor gamma (Homo sapiens), sequence (P37231 whole entry, looked up): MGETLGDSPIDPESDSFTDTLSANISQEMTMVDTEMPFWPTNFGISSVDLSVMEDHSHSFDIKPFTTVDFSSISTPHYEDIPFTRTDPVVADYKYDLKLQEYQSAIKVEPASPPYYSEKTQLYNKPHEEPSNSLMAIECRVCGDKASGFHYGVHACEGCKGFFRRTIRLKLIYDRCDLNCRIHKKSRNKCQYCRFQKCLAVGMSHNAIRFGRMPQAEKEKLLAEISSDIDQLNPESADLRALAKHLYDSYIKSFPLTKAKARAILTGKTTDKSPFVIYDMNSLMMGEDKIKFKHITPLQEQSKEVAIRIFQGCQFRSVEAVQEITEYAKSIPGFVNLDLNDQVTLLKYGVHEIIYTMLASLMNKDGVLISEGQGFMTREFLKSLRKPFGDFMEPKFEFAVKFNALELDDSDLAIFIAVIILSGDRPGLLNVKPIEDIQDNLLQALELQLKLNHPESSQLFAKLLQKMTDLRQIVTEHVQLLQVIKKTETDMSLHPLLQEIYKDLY
Estrogen receptor (Homo sapiens), sequence (P03372 whole entry, looked up): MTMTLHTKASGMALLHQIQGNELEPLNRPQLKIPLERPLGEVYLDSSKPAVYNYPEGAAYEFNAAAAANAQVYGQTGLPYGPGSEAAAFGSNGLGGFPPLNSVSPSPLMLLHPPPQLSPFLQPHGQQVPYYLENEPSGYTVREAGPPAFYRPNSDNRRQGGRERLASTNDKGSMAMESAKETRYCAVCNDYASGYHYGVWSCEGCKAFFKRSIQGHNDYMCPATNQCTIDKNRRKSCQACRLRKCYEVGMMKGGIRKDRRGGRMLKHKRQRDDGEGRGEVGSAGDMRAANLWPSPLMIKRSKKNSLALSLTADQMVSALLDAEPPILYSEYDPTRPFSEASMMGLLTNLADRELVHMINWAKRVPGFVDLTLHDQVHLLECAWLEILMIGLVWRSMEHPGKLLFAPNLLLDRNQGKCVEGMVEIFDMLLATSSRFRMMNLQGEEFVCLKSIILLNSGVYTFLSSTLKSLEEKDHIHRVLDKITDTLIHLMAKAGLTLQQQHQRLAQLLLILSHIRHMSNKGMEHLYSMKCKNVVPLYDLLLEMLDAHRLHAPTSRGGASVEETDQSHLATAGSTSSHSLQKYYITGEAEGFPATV
Retinoic acid receptor RXR-alpha (Homo sapiens), sequence (P19793 whole entry, looked up): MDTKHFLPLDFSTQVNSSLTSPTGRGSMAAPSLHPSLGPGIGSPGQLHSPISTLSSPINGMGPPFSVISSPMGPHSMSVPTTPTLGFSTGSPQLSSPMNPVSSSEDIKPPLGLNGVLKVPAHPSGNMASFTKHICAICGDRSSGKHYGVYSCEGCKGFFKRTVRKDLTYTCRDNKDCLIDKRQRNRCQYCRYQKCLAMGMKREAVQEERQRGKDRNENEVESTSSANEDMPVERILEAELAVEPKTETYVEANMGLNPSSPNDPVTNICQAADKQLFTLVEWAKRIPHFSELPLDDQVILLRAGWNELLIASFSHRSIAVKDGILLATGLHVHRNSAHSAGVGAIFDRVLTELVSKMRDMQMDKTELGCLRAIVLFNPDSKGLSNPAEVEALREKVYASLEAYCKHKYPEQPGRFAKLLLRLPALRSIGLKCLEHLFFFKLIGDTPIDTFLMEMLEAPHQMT
Voltage-gated inwardly rectifying potassium channel KCNH2 (Homo sapiens), sequence (Q12809 whole entry, looked up): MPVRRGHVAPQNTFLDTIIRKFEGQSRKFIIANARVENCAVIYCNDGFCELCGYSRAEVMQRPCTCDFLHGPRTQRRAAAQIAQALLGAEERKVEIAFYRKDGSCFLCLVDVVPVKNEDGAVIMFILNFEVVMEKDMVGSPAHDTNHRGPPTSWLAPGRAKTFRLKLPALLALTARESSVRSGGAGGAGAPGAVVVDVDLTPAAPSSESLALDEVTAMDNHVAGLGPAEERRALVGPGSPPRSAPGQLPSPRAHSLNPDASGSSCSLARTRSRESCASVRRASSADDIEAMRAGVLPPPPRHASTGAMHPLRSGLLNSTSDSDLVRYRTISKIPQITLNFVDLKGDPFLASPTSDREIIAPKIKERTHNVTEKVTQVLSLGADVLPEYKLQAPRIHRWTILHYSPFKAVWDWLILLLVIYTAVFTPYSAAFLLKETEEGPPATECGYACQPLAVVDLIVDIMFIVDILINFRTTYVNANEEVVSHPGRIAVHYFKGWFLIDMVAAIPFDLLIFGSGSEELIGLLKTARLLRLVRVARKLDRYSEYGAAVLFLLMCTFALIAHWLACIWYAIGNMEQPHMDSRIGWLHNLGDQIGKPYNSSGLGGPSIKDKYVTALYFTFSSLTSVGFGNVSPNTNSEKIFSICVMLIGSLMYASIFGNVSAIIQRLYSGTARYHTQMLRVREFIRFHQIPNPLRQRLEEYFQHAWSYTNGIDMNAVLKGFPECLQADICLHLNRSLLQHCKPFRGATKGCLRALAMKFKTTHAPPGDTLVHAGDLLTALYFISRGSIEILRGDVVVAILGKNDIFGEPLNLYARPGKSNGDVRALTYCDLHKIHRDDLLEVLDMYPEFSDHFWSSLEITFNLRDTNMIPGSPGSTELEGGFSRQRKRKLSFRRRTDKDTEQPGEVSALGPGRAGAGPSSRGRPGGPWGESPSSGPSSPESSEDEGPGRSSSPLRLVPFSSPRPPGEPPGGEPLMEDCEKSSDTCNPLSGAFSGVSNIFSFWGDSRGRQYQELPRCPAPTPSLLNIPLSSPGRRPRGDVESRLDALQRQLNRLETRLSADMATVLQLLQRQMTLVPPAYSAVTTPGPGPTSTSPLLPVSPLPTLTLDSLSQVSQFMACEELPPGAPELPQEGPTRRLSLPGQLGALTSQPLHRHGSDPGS

For the compound `OCCNCCO`, the Potency entry in [1], in experiment [2], in [3], in [4], in experiment [10] and in experiment [11] was “inactive” in each case. Moreover, the Potency result in [14] and in experiment [15] was “inactive” in each case. The activation was -6.89% (inactive) and -4.55% (inactive) in experiment [5]; 1.33% (inactive) and -0.956% (inactive) in [13]. For the same compound, the outcome in experiment [6], in experiment [7], in experiment [9], in experiment [12] and in experiment [16] was inactive. Further, the max response in experiment [8] is -28.3% and -18.3%.
Consider `Cc1ccc([N+](=O)[O-])cc1N`, for which the Potency result in [1], in experiment [2], in experiment [3], in experiment [4], in experiment [10] and in experiment [11] was “inactive” in each case. For the same compound, the Potency entry in experiment [14] and in [15] was “inactive” in each case. The compound was classed as inactive in experiment [17], in [6], in experiment [7], in [9], in [12] and in experiment [16]. The max response is -6.56% and -2.61% in experiment [8]; 0.691% (inactive) and 2.27% (inactive) in experiment [20]. Moreover, the activity change % (negative = inhibition) in experiment [18] is 15.7% (inactive) and 9.17% (inactive). The activation in experiment [19] was -1.56% (inactive) and -5% (inactive); in experiment [13] it was 6.03% (inactive) and 2.09% (inactive).
`CCC(C)c1ccccc1O` (stereo unspecified): the Potency result in experiment [1], in experiment [2], in experiment [10], in experiment [11], in experiment [14] and in experiment [15] was “inactive” throughout. Moreover, the activation in [5] was -11.6% (inactive) and -11.3% (inactive) and 1.07% (inactive); in experiment [13], -0.0817% (inactive) and -0.418% (inactive) and 0.519% (inactive). The call in [17], in experiment [6], in [7], in [9], in experiment [12] and in experiment [16] was inactive. Also, the max response in experiment [8] is -16.8% and -5.28% and 4.79%; in experiment [20], 11.2% (inactive) and -2.55% (inactive) and 1.18% (inactive). Besides, the activity change % (negative = inhibition) in [18] was -2.64% (inactive) and 0.537% (inactive).
As for `O=NO`, the Potency entry in experiment [1], in [2], in experiment [10], in experiment [11], in experiment [14] and in experiment [15] was “inactive” throughout. Further, the compound was called inactive in [17], in experiment [6], in experiment [7], in experiment [9], in experiment [12] and in [16]. The max response in experiment [8] was -10.7% and -17.9%; in experiment [20] it was 3.2% (inactive) and 1.29% (inactive). Besides, the activity change % (negative = inhibition) in [18] is -1.68% (inactive) and 1.18% (inactive). In addition, in experiment [13], the activation is -0.432% (inactive) and -1.54% (inactive).
Regarding `CC(=O)OC/C=C(\C)CCC=C(C)C`, the Potency entry in [1], in experiment [2], in experiment [3], in [4], in experiment [10] and in experiment [11] was “inactive” in each case. The Potency entry in experiment [14] and in experiment [15] was “inactive” each time. For the same compound, the activation in [5] is 3.31% (inactive) and -2.94% (inactive); in experiment [19] it was -0.898% (inactive) and 4.78% (inactive); in experiment [13], 0.424% (inactive) and -0.161% (inactive). Also, the result in experiment [17], in experiment [9], in [12] and in experiment [16] was inactive. The max response in experiment [8] is 4.32% and -5.25%; in experiment [20], 1.82% (inactive) and -1.93% (inactive). The activity change % (negative = inhibition) in [18] was 10.6% (inactive).
